An excerpt weighted towards active compounds, which were near 19% of everything screened.
TDP1 cell CPT: growth inhibition of DT40 Tdp1-/-;hTDP1 cells with camptothecin (screen for TDP1 inhibitors); chicken DT40 Tdp1-/-;hTDP1 cells + 20 nM CPT, ATP luminescence, 48 h; Potency, µM (series often up to 46.2 µM), actives largely listed as inhibitors; actives 12% (n = 420,000); further: nearly all actives have a fitted effect of over 55% in size
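Cell growth measured by CellTiter-Glo luminescence after a minimum 48 h, 37 C compound exposure with 20 nM CPT in Tdp1-knockout DT40 cells stably expressing hTDP1, seeded 400/well; qHTS titration format.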
IL1B secr inh: blocks inflammasome-driven IL-1 beta release; THP-1 LPS/ATP IL-1B secretion, AlphaLISA, 16 h; active compounds read low; activity change, % at 57.5 µM; actives 4.7% (n = 360,000); AID 743279; in the data active means activity change below about -50%; inconclusive means mostly about -30% to -49%
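THP-1 cells pretreated 1 hr with compounds (up to 57.5 uM final), then stimulated with LPS (250 ng/mL final) plus ATP (1.25 mM final); secreted IL-1B measured by AlphaLISA after 16 hr, decreased signal indicating inhibition.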
ELG1 repair inh: blocks ELG1-dependent DNA repair in HEK293T cells; HEK293T ELG1-luciferase reporter, luminescence, 16 h; DNA damage induced by 5-fluorouridine; Potency, µM (doses to about 46.1 µM), actives largely listed as inhibitors; actives 2.3% (n = 330,000); AID 504467; further: nearly all actives have a fitted effect of over 55% in size
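Quantitative HTS, concentration-response format. 2,000 cells/well co-treated with 5-fluorouridine and compound, 16 hr in 5% CO2 at 37 °C; ONE-Glo luminescence read after 30 min.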
HT1080NT lethal: kills 2HG-producing HT-1080-NT fibrosarcoma cells | HT-1080-NT fibrosarcoma viability, CellTiter-Glo ATP luminescence, 48 h | Potency, µM (highest dose often 46.1 µM), usual class: cytotoxic | actives 1.6% (n = 360,000) | AID 686970;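 further: NT is the 2HG producing partner of a matched IDH1 knockdown line; nearly all actives have a fitted effect of over 55% in size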
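A 48-hour cytotoxicity screen used HT-1080-NT cells plated 2 hours before compound delivery. ATP-based CellTiter-Glo luminescence measured viability, normalized to DMSO and no-cell controls.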
HT1080 IDH1KD tx: HT-1080 IDH1 knockdown cell toxicity (counter line); HT-1080 IDH1 knockdown viability, ATP luminescence, 48 h; actives 2% (n = 360,000); Potency, µM (highest dose often 46.1 µM), most hits filed as cytotoxic
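IDH1KD HT-1080 cells, 750/well, RPMI + 5% FBS; compound pinned after 2 h settling; 48 h, 37 °C; CellTiter-Glo luminescence; % activity normalised to DMSO and no-cell wells; curves fitted, classed by r2 and efficacy.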
TDP1 cell noCPT: qHTS for Inhibitors of human tyrosyl-DNA phosphodiesterase 1 (TDP1): qHTS in cells in absence of CPT; DT40 Tdp1-/- hTDP1 cells, no CPT, ATP luminescence, 48 h; Potency, µM (doses to about 46.2 µM), usual class: inhibitors; actives 15% (n = 420,000); further: nearly all actives have a fitted effect of over 55% in size
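Growth kinetics read by CellTiter-Glo luminescence after ≥48 hr at 37 °C. Cells: DT40 Tdp1-/- stably carrying human TDP1, 400 per well, compound exposure in the absence of CPT (DMSO vehicle).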
Numbers stand for hits; – = inactive; ? = inconclusive; · = no result shown; ! = repeats disagree; [ ] = dose if it differs, or a comment. Unless noted, the call rests on the fitted dose curve; in most records, active means well fitted curve in the direction sought with a large enough effect; inconclusive means small, poorly fitted or top-dose-only effect, or another doubt; inactive means no such curve, though single readings can be large; an effect the other way counts as inactive or inconclusive.

SMILES	TDP1 cell CPT	IL1B secr inh	ELG1 repair inh	HT1080NT lethal	HT1080 IDH1KD tx	TDP1 cell noCPT
COc1ccc(-c2nc(NC(=O)c3ccco3)sc2C)cc1	20.6µM	–	·	–	–	23.1µM
O=C1N(Cc2ccccc2)CC2(Br)COCOC12O (centres undefined)	2.3µM	?	·	–	?	3.3µM
C[C@H](CO)N1C[C@H](C)[C@H](CN(C)Cc2ccc(-c3ccccc3)cc2)Oc2ccc(NS(=O)(=O)c3ccccc3)cc2CC1=O	16µM	–	–	?	?	18µM
Cc1ccc(CNC(=O)CNC(=O)c2ccc(Br)o2)cc1	–	–	–	–	–	–
Cc1cc(C)cc(C(O)c2ncc(-c3ccccc3Cl)[nH]2)c1 (centres undefined)	?	–	·	?	21µM	?
CS(=O)(=O)NCC(c1cccnc1)N1CCN(c2ccccc2F)CC1 (centres undefined)	–	–	?	–	–	–
Cc1noc(C)c1-c1ccc(C(=O)Nc2cccc(NS(C)(=O)=O)c2)c2occc12	?	–	·	–	–	?
COC(=O)c1ccc(NC(=O)CC2C(=O)N(c3cccc(OC)c3)C(=O)N2Cc2ccco2)cc1 (centres undefined)	16µM	·	·	·	·	?
Cc1cc(NC(=O)CN2CCOCC2)n(-c2nc3ccccc3s2)n1	14.6µM	–	·	–	–	20.6µM
CCOc1[nH]n(-c2ccccc2)c(=O)c1C=Nc1ccc(Cl)cc1	?	–	–	–	–	15µM
CCCN=C1N(C)C[C@@H]2[C@@H]3C(=O)N(C)C(=O)[C@@H]3[C@](Cc3ccccc3)(C(=O)OC)N12	–	–	–	–	–	–
CCOc1ccc(CCNC(=O)c2cnc3sc(N(CC)CC)nn3c2=O)cc1OCC	–	·	·	·	·	?
O=C(Cn1ncc2c3ccccc3n(Cc3ccc(F)cc3)c2c1=O)NCc1cccs1	–	·	·	·	·	–
CCOc1ccc(CCN2C(=O)C(=O)N([C@@H](CC(C)C)CN3CCC[C@H]3CN3C(=O)C(=O)NC[C@@H]3Cc3ccccc3)C[C@@H]2Cc2ccc(O)cc2)cc1	?	–	·	?	?	?
OC[C@H]1NC[C@H](O)[C@@H](O)[C@H]1O	–	·	·	·	·	–
O=c1oc2ccccc2c(O)c1/C=C1\C=Nc2ccccc21	8.2µM	-108	–	?	26µM	7.3µM
CCOC(CNC(=O)c1cc2c(=O)n(CC)c3ccccc3c2s1)OCC	?	?	–	–	–	?
CC(C)Oc1ccc(CNC(=O)C2CCCCN2S(=O)(=O)c2ccc(F)cc2)cc1 (centres undefined)	–	·	·	·	·	–
CCc1nc2c(OCC3CCCCC3)cccn2c1N(C=O)Cc1ccc(OC)cc1	20.6µM	–	·	?	?	20.6µM
COC(=O)/C=C/C(=O)N1CCN(c2ccccc2)CC1	–	-91	–	–	–	–
CSc1ccc2c(c1)N(CCC1CCCCN1C)c1ccccc1S2 (centres undefined)	15µM	–	?	18µM	?	16µM
COc1cc(S(N)(=O)=O)c(OC)cc1N	–	–	–	–	–	–
CCCN(CC(=O)Nc1ccccc1C)C(=O)COC(=O)c1cnc(C)cn1	–	–	·	–	–	–
Clc1ccccc1-c1nn2c(-c3ccncc3)nnc2s1	16µM	-67	10µM	–	–	23µM
Cc1ccccc1Cn1c(=N)n(CC(=O)c2ccco2)c2ccccc21	23µM	–	?	?	?	16µM
SMILES	TDP1 cell CPT	IL1B secr inh	ELG1 repair inh	HT1080NT lethal	HT1080 IDH1KD tx	TDP1 cell noCPT
O=C(NC(=S)Nc1cc([N+](=O)[O-])ccc1O)c1cccnc1	21µM	–	?	–	–	26µM
CN(C)CCNC(=O)C1(O)c2cc(Br)ccc2NC(=O)N1c1ccc(Cl)cc1 (centres undefined)	?	–	–	–	–	–
Cc1ccc2cc(CCNC(=O)c3cccc([N+](=O)[O-])c3)c(=O)[nH]c2c1	21µM	–	?	–	–	21µM
COc1cccc(CNC(=O)c2cccc(S(=O)(=O)N3CCN(c4ccc(F)cc4)CC3)c2)c1	?	–	?	–	–	?
O=C(NCc1ccc(Cl)cc1)c1ccc(CS(=O)Cc2cccc(Cl)c2)o1 (centres undefined)	?	–	–	–	–	?
O[C@@H](c1ccccc1)C1CCN(CCc2ccccc2)CC1	–	·	·	·	·	–
COC(=O)c1ccc(N2CCOCC2)c(NC(=O)c2ccc3c(c2)OCO3)c1	–	–	?	–	–	?
O=C(c1cc2cc(Br)ccc2o1)N1CCCCC1	?	–	?	–	–	21µM
CC(C)c1cccc(C(C)C)c1NC(=O)CCl	?	-82.5	–	–	–	16.4µM
COc1cc(C(C(=O)NC2CCCCC2)N(C(=O)Cc2c[nH]c3ccccc23)c2ccccc2C)cc(OC)c1OC (centres undefined)	–	?	–	–	–	–
COC(=O)C(NC(=O)c1ccccc1)=C(C)C	18µM	–	–	–	–	?
COc1ccc([C@H]2CC(=O)C=C(c3ccc4ccccc4c3)C2)cc1OC	?	?	–	–	–	16.4µM
COc1ccccc1/C=C/C(=O)Nc1cccnc1Cl	–	-55	?	–	–	–
CCCN1C(C(=O)c2ccccc2)=C(OC(=O)C(C)(C)C)c2ccccc2S1(=O)=O	4.1µM	·	·	·	·	5.2µM
Brc1ccccc1OCCOCCOc1cccc2cccnc12	?	–	?	–	?	?

Screens from PubChem BioAssay.
